# Compounds with a hit are over-represented: about 2.8% of the library has one in this group of screens.
# PI5P4K alpha inh: qHTS for Inhibitors of phosphatidylinositol 5-phosphate 4-kinase (PI5P4K); PI5P4Kalpha enzyme, ADP-Glo luminescence, 60 min; stronger effect = lower value; max response, %; AID 652105, 2013; 1.2% of 330,000 active; Phosphatidylinositol 5-phosphate 4-kinase type-2 alpha (Homo sapiens), P48426; active = max response of -50% or lower; inconclusive = between -30% and -50%; inactive = -30% or higher; also: value at the top dose of about 77 µM; % is scaled to controls: 0 for no effect and ±100 for the full control effect
# Target sequence (P48426 whole entry, looked up): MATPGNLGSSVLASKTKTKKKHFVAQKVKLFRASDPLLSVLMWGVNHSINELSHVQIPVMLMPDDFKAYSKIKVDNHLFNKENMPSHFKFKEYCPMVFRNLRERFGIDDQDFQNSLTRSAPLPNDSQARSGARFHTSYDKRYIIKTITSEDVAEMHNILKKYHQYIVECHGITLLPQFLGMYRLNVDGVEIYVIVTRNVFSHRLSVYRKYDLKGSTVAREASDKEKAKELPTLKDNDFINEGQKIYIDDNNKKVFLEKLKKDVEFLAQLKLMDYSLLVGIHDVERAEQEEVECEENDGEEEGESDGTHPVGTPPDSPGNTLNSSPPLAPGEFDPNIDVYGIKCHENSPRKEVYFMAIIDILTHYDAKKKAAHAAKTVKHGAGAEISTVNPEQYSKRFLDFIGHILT
#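 Controls without substrate or without enzyme flank wells where PI5P4Kalpha converts substrate using 5 microM ATP (final). Incubation lasts 60 minutes at room temperature; ADP formed is read by ADP-Glo luminescence.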
# POLI inh: qHTS for Inhibitors of Polymerase Iota; DNA polymerase iota (Homo sapiens), Q9UNA4; Pol iota fluorescent replication assay, 10 min; Potency, µM (series often up to 115 µM), for inactives: top-dose activity, negative = inhibition, most hits filed as inhibitors; 1% of 390,000 active; also: potency is read from the fitted curve at half-maximal effect
#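 Fluorescent replication assay read twice, at 0 min and 10 min after adding 50 nM (final) substrate. Enzyme (10 nM) and compounds were first incubated 15 min at room temperature; enzyme-free buffer wells were negative controls.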
# POLK inh: qHTS for Inhibitors of Polymerase Kappa. 0.53% of 400,000 active. AID 588579, 2011. Potency, µM (highest dose often 107 µM), inactives show top-dose activity, negative = inhibition, actives largely listed as inhibitors. purified Pol kappa, fluorescent DNA synthesis assay, 10 min. DNA polymerase kappa (Homo sapiens), Q9UBT6; also: potency is read from the fitted curve at half-maximal effect; % is scaled to controls: 0 for no effect and ±100 for the full control effect
#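 Kinetic fluorescence readout at 0 and 10 min followed reaction start with substrate at 50 nM final. Beforehand, enzyme (10 nM Pol kappa) stood 15 min with compound at room temperature; buffer-only wells were negative controls.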
# FEN1 inh: qHTS Assay for the Inhibitors of Human Flap endonuclease 1 (FEN1). P39748. Recombinant FEN1 flap cleavage, fluorescence, 15 min. Potency, µM (doses to about 114 µM), for inactives: top-dose activity change, negative = inhibition, usual class: inhibitors. 0.35% of 390,000 active. AID 588795, 2011; also: potency is read from the fitted curve at half-maximal effect; % is scaled to controls: 0 for no effect and ±100 for the full control effect; nearly all actives have a fitted effect of over 65% in size
#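 In this screen, 50 nM flap DNA substrate was added to 10 nM FEN1 pretreated with compound for 15 min at room temperature; cleavage was followed with reads at 0 and 15 min, and Hill fitting gave concentration–response parameters.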
# Pol eta inh: qHTS for Inhibitors of Polymerase Eta. DNA polymerase eta (Homo sapiens), Q9Y253. recombinant Pol eta, fluorescent DNA replication assay. Potency, µM (top dose mostly 114 µM), for the others: at the top dose activity change, negative = inhibition, usual class: inhibitors. 1.2% of 390,000 active; also: potency is read from the fitted curve at half-maximal effect; % is scaled to controls: 0 for no effect and ±100 for the full control effect
#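 Pol eta (10 nM) was preincubated with compounds for 15 min at room temperature, after which fluorescent replication substrate (50 nM final) was added to start the reaction. Fluorescence was read kinetically at 0 and 10 min.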
# Pol beta inh: qHTS Assay for Inhibitors of DNA Polymerase Beta | Pol beta primer extension/strand displacement, fluorescence kinetic | Potency, µM (series often up to 114 µM), for the others: at the top dose activity change, negative = inhibition, actives largely listed as inhibitors | 1.3% of 340,000 active | P06746; also: potency is read from the fitted curve at half-maximal effect; % is scaled to controls: 0 for no effect and ±100 for the full control effect
#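 Homogeneous kinetic assay of primer extension and strand displacement by 10 nM Pol beta, preincubated 15 min at room temperature with compound before 50 nM substrate (final) was added. Read at 0 and 10 min; four-parameter Hill fit.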
# An asterisk follows results filed as active; ? = inconclusive; . = no result shown; ! = a repeat was not active; [ ] = another dose, or the depositor's remark. Unless noted, calls follow the shape of the dose curve; as a rule, active = well fitted curve in the direction sought with a large enough effect; inconclusive = small, poorly fitted or top-dose-only effect, or another doubt; inactive = no such curve, though single readings can be large; an effect the other way counts as inactive or inconclusive.
SMILES,PI5P4K alpha inh,POLI inh,POLK inh,FEN1 inh,Pol eta inh,Pol beta inh
COc1ccc2ccccc2c1/C=N/Nc1ccc(Cl)c(C(=O)O)c1,-28,?,?,-20%,45µM*,4%
Cc1ccccc1C(=O)OCC(=O)NCc1ccco1,?,50µM*,-32%,2%,?,.
Cc1ccc(-c2cc(C(=O)NC3=NCCS3)c3cc(Br)ccc3n2)o1,.,.,.,.,.,79µM*
Cc1cc2nc(-c3cccnc3SCC(=O)NC3CC3)[nH]c2cc1C,.,.,.,.,.,-17%
Cc1cc(/C=C2/C(=N)N3C(=NC2=O)SN=C3S(C)(=O)=O)c(C)n1-c1ccc(F)cc1,-64*,-7%,?,3%,?,-13%
NC(=O)c1cc(NC(=O)c2cc(Br)c(Br)s2)cc(C(N)=O)c1,-20,5%,-22%,?,-3%,40µM*
C[C@H](CO)N1C[C@H](C)[C@@H](CN(C)S(C)(=O)=O)Oc2c(NC(=O)C3CC3)cccc2C1=O,0,53%,7%,-3%,-17%,.
CC(C)C(C(=O)Nc1ccc2c(c1)OCCOCCOCCOCCO2)N1C(=O)c2ccccc2C1=O (centres undefined),-1,26%,-8%,-10%,5%,13%
COc1cc(NC(=S)NCCC(c2ccccc2)c2ccccc2)cc(OC)c1,12,89µM*,?,79µM*,?,30%
Cc1cc(C(=O)COc2ccc3ccc(=O)oc3c2)c(C)n1Cc1cccs1,-25,-47%,-19%,-11%,-18%,50µM*
CCN(CC(=O)NC1CCS(=O)(=O)C1)C(C)C(=O)Nc1ccc(F)cc1 (centres undefined),4,-6%,12%,-4%,-8%,.
O=C(Nc1ccc2oc(-c3cccnc3)nc2c1)c1ccc2c(c1)OCCO2,-8,?,?,?,?,14µM*
CC(C)CC1C(C#N)=C(N)SC(N)=C1C#N,.,?,-4%,-15%,-13%,?
Cc1c(Cc2ccccc2)c(=O)oc2c(C)c(OC(C)C(=O)NCC3CCC(C(=O)O)CC3)ccc12 (centres undefined),7,18%,-6%,-2%,-5%,1%
COc1cc(C2C(=O)N(C3CCCCC3)CC(=O)N2CCC2=CCCCC2)ccc1OC(C)C (centres undefined),.,3%,-13%[60.1 µM],10%,-8%,-2%
CSCCC(NC(=O)c1ccccc1)C(=O)N1CCN(C(c2ccccc2)c2ccccc2)CC1 (centres undefined),0,20%,-12%,-7%,-10%,29%
C/C(=N/NC(=O)CNC(=O)c1cccnc1)c1ccc(Cl)c(Cl)c1,-11,10%,0%,-2%,-2%,17%
COc1ccc(C2C(C#N)=C(N)Oc3cc(C)n(Cc4ccco4)c(=O)c32)cc1 (centres undefined),-13,14µM*,32µM*,?,-11%,?
COc1cc(-c2cc(OC)c3c(C)oc(C)c3c(=O)c2)ccc1OC(=O)c1ccccc1Cl,.,22%,0%,7%,-22%,1%
COc1ccc(NC(=S)NCCCCCC(=O)C[N+](=O)[O-])cc1,-11,?,-4%,1%,79µM*,-1%
Cc1ccc(CNC(=O)CN2C(=O)COc3ccc(S(=O)(=O)N4CCCCC4)cc32)o1,-5,13%,-1%,-11%,0%,57%
O=c1ccc2ccc(Oc3ccc([N+](=O)[O-])cc3Cl)cc2o1,0,14%,1%,18%,-10%,-20%
Cn1c2c(c(=O)n(C)c1=O)C(c1ccccc1F)C(C#N)=C(N)O2 (centres undefined),4,?,-15%,12%,-4%,2%
CCn1cc(C(=O)Nc2ccc(C(C)C)cc2)c2cc(OC)c(OC)cc2c1=O,.,24%,-1%,?,-15%,-11%
COCCCNC1=C(C#N)C(=O)NC2(CCCC2)S1,-7,.,.,.,-5%,.
SMILES,PI5P4K alpha inh,POLI inh,POLK inh,FEN1 inh,Pol eta inh,Pol beta inh
CCCCCCCC#Cc1ccccc1/C=N/S(=O)c1ccc(C)cc1 (centres undefined),-100*,41%,-25%,?,-9%,2%
COc1ccc(CCNC(=O)c2cc(Nc3ccccc3)nc3ccccc23)cc1OC,.,79µM*,-16%[60.1 µM],-7%,-7%,4%
COc1ccc(N2CC(C(=O)Nc3ccc(S(=O)(=O)Nc4nccs4)cc3)CC2=O)c(OC)c1 (centres undefined),-16,?,?,-8%,50µM*,.
CN(C)c1ccc(/C=C/c2ccc3ccccc3[n+]2C)cc1,?,40µM*!,50µM*,40µM*,?,18µM*
CCC(CC)c1nnc(NC(=O)COc2ccc3c(C)cc(=O)oc3c2)s1,.,-4%,-3%,7%,-8%,5%
COc1ccc(CNC(=O)Nc2cc(C)cc(C)c2)cc1,5,20%,-1%,-3%,-1%,32µM*
CCOc1ccc(/C=C/c2nc(C#N)c(N3CCC(C)CC3)o2)cc1,.,17%,-4%,7%,-19%,10%
CCOC(=O)Cc1nnc(NC(=O)c2ncn[nH]2)s1,-29,7.1µM*,4%,-13%,1%,0%
COc1cccc(NC(=O)CSc2nnc3c(n2)[nH]c2ccc(C)cc23)c1,0,7%,-4%,-2%,-9%,11%
COc1cccc(NC(=S)NC2CC(C)CC(C)(C)C2)c1 (centres undefined),8,.,.,.,-18%,.
Cc1ccc2cccc(S(=O)(=O)Nc3ccc4c(c3)OCO4)c2n1,.,?,-24%,-1%,?,45µM*
CCn1c(CN2CCOCC2)nnc1SCC(=O)Nc1ccc(C(C)=O)cc1,-11,7%,-6%,-2%,-9%,5%
CCOc1cc(CNc2ccc(O)cc2)cc(Br)c1OCc1ccccc1,.,40µM*,-10%,-22%,-24%,-2%
Cc1cc(S(=O)(=O)Nc2ccc(O)c(Sc3nc4ccccc4s3)c2)ccc1Cl,.,-6%,-8%,-15%,-11%,5%
S=c1[nH]c(=S)c2[nH]cnc2[nH]1,.,79µM*,-11%,-1%,.,.
O=c1[nH]n2c(=O)c3c([nH]c2c1N=Nc1cccc(C(F)(F)F)c1)CCCC3,-19,-4%,-28%,?,?,18µM*
CC(C)(C)c1cc(C(C)(C)C)c2oc(=O)c(-c3nc4ccc(C(=O)O)cc4[nH]3)cc2c1,.,4%,2%[60.1 µM],-21%,-20%,-3%
